# An excerpt weighted towards active compounds, which were near 3.8% of everything screened.
# Ecoli rRNA inh: inhibitors of bacterial rRNA selective over humanized ribosomes. E. coli WT GFP vs humanized-ribosome RFP mutants, fluorescence, 24 h; active compounds read low; DMSO median 0, no signal -100. GFP signal change (wild-type ribosome), % (no concentration beside the values). 1.6% of 350,000 active;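 active = significant combined selectivity score with lowered wild-type GFP, culture density cut under 30%, mutant RFP and density less affected; inactive = any of these conditions unmet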
# ADAM10 inh: inhibitors of human ADAM10. AID 720582. O14672. inhibition, % at 7 µM. recombinant ADAM10, EDANS/DABCYL FRET peptide cleavage, 3 h. 0.62% of 370,000 active;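 active = inhibition above a per-campaign cutoff equal to the mean of compounds falling between control-based bounds plus 3 SD, cut at about 20% in these data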;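 note: 0% = DMSO wells while the 100% control is not disclosed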
# Target sequence (O14672 214-748 limits assumed): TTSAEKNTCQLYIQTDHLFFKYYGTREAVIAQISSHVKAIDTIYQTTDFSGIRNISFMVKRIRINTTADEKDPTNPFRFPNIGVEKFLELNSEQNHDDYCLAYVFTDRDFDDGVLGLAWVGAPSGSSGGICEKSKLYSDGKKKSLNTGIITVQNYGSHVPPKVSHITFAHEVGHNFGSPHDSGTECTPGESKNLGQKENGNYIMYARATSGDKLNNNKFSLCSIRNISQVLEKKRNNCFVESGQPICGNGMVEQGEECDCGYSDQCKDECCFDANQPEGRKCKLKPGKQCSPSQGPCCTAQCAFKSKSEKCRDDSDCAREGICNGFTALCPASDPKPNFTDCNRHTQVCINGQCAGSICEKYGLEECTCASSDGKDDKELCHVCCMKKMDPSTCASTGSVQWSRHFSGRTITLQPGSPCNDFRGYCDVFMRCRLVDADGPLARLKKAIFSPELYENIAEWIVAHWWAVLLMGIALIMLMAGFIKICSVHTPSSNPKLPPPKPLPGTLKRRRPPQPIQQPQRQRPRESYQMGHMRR
# ADAM17 inh: ADAM17 inhibition, QFRET primary screen | recombinant ADAM17, EDANS/DABCYL FRET peptide cleavage | inhibition, % at 6.95 µM | 0.83% of 370,000 active | AID 720648;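 active = inhibition above the mean of compounds lying between control limits plus 3 SD, set per campaign, cut at about 8.5% in these data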;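 note: 0% = DMSO-only wells as the low control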
# FGF22 binding: shifts melting point of recombinant human FGF22. 1.5% of 340,000 active. activity (Tm shift, normalised), % at 9.99 µM. recombinant FGF22 thermal shift, SYPRO orange fluorescence; percent of sucrose octasulfate shift, DMSO zero. AID 651658. Q9HCT0;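 active = mean Tm shift, scaled 0 neutral to 100 positive control, at about 1.3% or above, every replicate too, limit read from the data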
# proKLK7 act: activates the human kallikrein-7 zymogen; 0.9% of 370,000 active; AID 652039; activation, % at 7 µM; P49862; purified proKLK7, EDANS-DABCYL substrate fluorescence; 100% is mature enzyme control, 0% vehicle;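 active = activation above the mean of all tested compounds plus 3 SD, computed per campaign excluding outliers beyond control limits, cut at about 13% in these data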
# An asterisk follows results filed as active; · = not tested or not shown.
SMILES,Ecoli rRNA inh,ADAM10 inh,ADAM17 inh,FGF22 binding,proKLK7 act
CCN(CC)S(=O)(=O)c1cc(NC(=O)C(C)N2CCN(c3ccccn3)CC2)ccc1C (centres undefined),-20*,3,-4,0,0
COc1cccc(-c2ccc3c(c2)[C@@H]2[C@@H](CCN2S(=O)(=O)c2ccccc2OC)[C@H](CO)N3C)c1,5,·,·,0,·
CC(C)C#Cc1cnc2c(c1)C(=O)N([C@H](C)CO)C[C@@H](C)[C@H](CN(C)S(=O)(=O)c1cn(C)cn1)O2,2,·,·,0,·
Cc1ccc(NC(=O)COC(=O)c2cccnc2Cl)cc1S(=O)(=O)N1CCOCC1,-25*,-18,0,0,0
CC(NC(=O)COC(=O)c1ccccc1O)c1ccccc1 (centres undefined),-1,-14,-1,0,3
C#CCN1CCc2onc(-c3ccccc3OC)c2C1=O,8,-19,-2,43*,1
O=C1/C(=C/c2cccc([N+](=O)[O-])c2)Oc2cc(O)ccc21,16,-14,-2,0,0
O=C(N[C@@H]1C=C[C@H](CC(=O)N2CCCCC2)O[C@H]1CO)c1ccc2c(c1)OCO2,2,·,·,0,·
COc1ccc(-n2c(C)cc(C(=O)NC3CCCCC3)c2C)cc1,-23*,-2,-2,0,0
COc1ccc([N+](=O)[O-])cc1/C=N/NC(=O)CNC(=O)c1cccc(F)c1,-23*,-7,1,0,-1
CCC1=NN(C(=O)C(=O)Nc2ccc(OC)cc2)C(O)(C(F)(F)F)C1 (centres undefined),-23*,-3,2,0,0
CCCNc1cc(C)c(C#N)c2nc3ccccc3n12,·,-355,-107,·,7
CCOC(=O)[C@]12CCC=C1N(Cc1ccco1)C(=O)[C@H](CC(=O)NCc1ccc(C)o1)C2,11,-2,-2,43*,0
COc1ccccc1CNC(=O)C[C@H]1CC[C@H]2[C@H](COc3ccc(NC(=O)Nc4ccc(F)c(F)c4)cc3C(=O)N2C)O1,-3,·,·,0,·
CC(=O)Nc1ccc(/C=C/c2ccc3cccc([N+](=O)[O-])c3n2)cc1,-16*,12,2,0,-2
O=C(C1CCCCC1)N1CC2(C1)[C@H](c1ccccc1)[C@H](CO)N2Cc1nccs1,-4,·,·,0,·
COc1ccc(CC(=O)Nc2cc(S(=O)(=O)N3CCOCC3)ccc2N2CCCC2)cc1,8,1,-1,43*,0
C[C@H](CO)N1C[C@H](C)[C@@H](CN(C)S(=O)(=O)c2ccc(F)cc2)OCCCC[C@H](C)Oc2ccc(NS(=O)(=O)c3cccs3)cc2C1=O,-9,·,·,0,·
O=C(CNc1ccc2ccccc2c1)N/N=C/C=C/c1cccc([N+](=O)[O-])c1,-15*,-1,0,0,-1
O=C(C1CCCO1)N1CCN(C(=S)Nc2ccc(F)c(Cl)c2)CC1 (centres undefined),-29*,-6,-1,0,0
O=C(C[C@@H]1CC[C@H]2[C@@H](COC[C@H](O)CN2C(=O)Nc2cc(Cl)cc(Cl)c2)O1)N1CCOCC1,-28*,·,·,0,·
CC(Oc1ccccc1)C(=O)Nc1nnc(S(=O)(=O)Nc2ccccc2)s1 (centres undefined),-13*,-1,1,0,0
Oc1ccc(N=Nc2ccc3c(c2)OCCO3)c(O)c1,-38*,-1,-2,0,1
C[C@@H]1CN([C@@H](C)CO)C(=O)c2cccc(NS(=O)(=O)c3ccc(F)cc3)c2O[C@@H]1CN(C)C(=O)Nc1cccc2ccccc12,-1,·,·,-1,·
COc1ccccc1NC(=O)c1cccc(N2C(=O)C3C4C=CC(C4)C3C2=O)c1 (centres undefined),3,-1,-1,44*,0
SMILES,Ecoli rRNA inh,ADAM10 inh,ADAM17 inh,FGF22 binding,proKLK7 act
Cc1ccccc1OCc1csc(N)n1,-1,0,6,43*,-1
O=C(N/N=C/C=C\c1ccco1)c1cccs1,11,-5,-4,44*,1
COc1cc(NC(=O)COC(=O)C=C(C)C)c(C)cc1[N+](=O)[O-],·,4,3,44*,1
COc1ccc(NC(=O)Nc2ccc3c(c2)C(=O)N([C@@H](C)CO)C[C@H](C)[C@@H](CN(C)C(=O)CCC(F)(F)F)OCCCC[C@H](C)O3)cc1,0,·,·,0,·
Cc1nnc(NC(=O)CCn2c(=O)oc3ccc(Cl)cc32)s1,2,-4,0,0,0
CCN(CC)c1ccc(/C=N/NC(=O)c2ccco2)c(O)c1,-39*,-119,-38,0,-20
COc1ccc(S(=O)(=O)N(C)C[C@@H]2Oc3ccc(NS(C)(=O)=O)cc3CC(=O)N([C@H](C)CO)C[C@H]2C)cc1,4,·,·,0,·
COC(=O)c1sccc1NC(=O)c1ccc(C)cc1,3,6,6,0,0
COc1cccc(NC(=O)N2C[C@@H](O)COC[C@@H]3O[C@H](CC(=O)NC4Cc5ccccc5C4)CC[C@H]32)c1,1,·,·,0,·
CO[C@@H]1CN(C)C(=O)c2ccc(NS(=O)(=O)c3ccc(C)cc3)cc2OC[C@H](C)N(C(=O)NC(C)C)C[C@H]1C,-3,·,·,·,·
O=S(=O)(Nc1ccc(N=Nc2ccc(O)c3ccccc23)cc1)c1ccccc1,·,16,14*,·,-1
Cn1c(-c2ccccn2)[n+](C)c2ccccc21,13,-1,-2,43*,0
C[C@H]1CCCCO[C@@H](CN(C)C(=O)Nc2ccc3c(c2)OCO3)[C@@H](C)CN([C@@H](C)CO)C(=O)c2cc(NC(=O)NC3CCCCC3)ccc2O1,1,·,·,-1,·
CCc1ccc(NC(=O)CSc2nc3ccccc3c(=O)n2CCCC(=O)NCCCN2CCOCC2)cc1,·,4,2,43*,0
O=[N+]([O-])c1nn(-c2ccc(Cl)cc2)n(O)c1=NCc1cccnc1,-19*,-3,0,0,0
O=C(C1=C[C@@H](c2ccc(C(F)(F)F)cc2)C[C@@H](OCc2ccc(CO)cc2)O1)N1CCN(Cc2ccc3c(c2)OCO3)CC1,-4,28*,8,0,0
CNC[C@@H]1Oc2ccccc2C(=O)N(C)C[C@H]1C,1,·,·,·,·
COc1ccc(S(=O)(=O)N(C)C[C@@H]2OCCCC[C@@H](C)Oc3ccc(NC(=O)Nc4cccc5ccccc45)cc3C(=O)N([C@@H](C)CO)C[C@@H]2C)cc1,0,·,·,0,·
CCOCCCNC(C(=O)Nc1ccc(OC)c(Cl)c1)c1ccccc1 (centres undefined),-18,4,2,43*,0
COc1ccc(Cc2c(-c3ccc(F)cc3)nc3ccc(C)cn23)c(C)c1,9,-35,-8,0,-1
O=C(c1ccc(-c2ccccc2)cc1)C1CCCN(C(=O)Cn2cncn2)C1 (centres undefined),-20,-10,-1,43*,0
O=[N+]([O-])c1ccc(N2CCN(c3ccc([N+](=O)[O-])cc3CO)CC2)c(CO)c1,-7,9,-3,0,1
COC(=O)c1c(NC(C)=O)sc(C(=O)Nc2ccccc2)c1C,·,11,1,43,0
Nn1c(SCC(=O)Nc2nccs2)nnc1C1CC1,7,1,0,2.3*,0
O=C(C[C@@H]1CC[C@H]2[C@@H](COC[C@H](O)CN2Cc2ccc(F)cc2)O1)NCc1ccncn1,0,·,·,0,·
CCCCCC(=O)NC(=S)Nc1ccc(N2CCOCC2)cc1,-27*,1,-2,0,0

# Assay outcomes deposited in PubChem by several laboratories.
